Values joined by “and” are separate entries in the source; they are usually repeats but may differ in a detail not shown here. Equal values may be shown once. Results filed as inconclusive are left out. Active and inactive are the calls of the source. Unless noted, calls come from the whole dose curve; as a rule, active = well fitted curve in the direction sought with a large enough effect; inconclusive = small, poorly fitted or top-dose-only effect, or another doubt; inactive = no such curve, though single readings can be large; an effect the other way counts as inactive or inconclusive.
Legend:
[1] = qHTS Assay for Lipid Storage Modulators (AID 1519; calls by dose curve; for activity change, negative = inhibition: % is set by controls: 0 for no effect and ±100 for the full control effect); settings: Drosophila S3 cells, BODIPY lipid droplet/cell ratio, laser cytometry, cells loaded with oleic acid
In short: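 Cells seeded at 5,000 per well were treated with compounds over a concentration series and loaded with oleic acid (400 uM, as added). Lipid droplet fluorescence (488 nm excitation, 500-530 nm channel) was read by laser-scanning cytometry and normalized to 20 uM Triacsin C.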

[2] = Cell Viability - LYMP2-022 (AID 987); note: nearly all actives have a fitted effect of over 55% in size; note: potency is the fitted concentration of half-maximal effect
In short: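 qHTS: human lymphoblastoid cells 2500/well; 5 hr 37 C; cpd added; 24 hr 37 C; CellTiter-Glo, 30 min RT; luminescence. AC50 via Hill fit; tetraoctylammonium bromide positive ctrl.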

[3] = Cell Viability - LYMP2-024 (AID 988); note: nearly all actives have a fitted effect of over 60% in size; note: potency is the fitted concentration of half-maximal effect
In short: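 Steps: seed 2500 cells/well, 5 hr 37 C; add compound, 24 hr 37 C; add CellTiter-Glo, 30 min room temperature; read luminescence. AC50 derived by Hill modelling of concentration-dependent ATP loss.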

[4] = Cell Viability - LYMP2-026 (AID 989);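 note: cells exposed to compound for 24 h at 37 °C; nearly all actives have a fitted effect of over 50% in size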; note: potency is the fitted concentration of half-maximal effect
In short: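 Luminescent ATP signal (CellTiter-Glo, 30 min room temperature) measures viable lymphoblastoid cells after 24 hr compound treatment at 37 C. Decreased ATP reflects acute toxicity; AC50 values come from Hill-equation modeling.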

[5] = Cell Viability - LYMP1-002 - Assay at 24 hr (AID 993); note: potency is the fitted concentration of half-maximal effect
In short: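 Cells plated 2500/well, 5 hr 37 C; compounds added, 24 hr 37 C; CellTiter-Glo added, 30 min RT; luminescence read. Tetraoctylammonium bromide positive control. Hill-equation AC50.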

[6] = target: Alpha-galactosidase A (Homo sapiens) (UniProt P06280); assay: Counterscreen for Glucocerebrosidase Inhibitors: qHTS Assay for Human alpha-Galactosidase at pH 4.5 (AID 992); note: 0% is about no effect
In short: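 Human enzyme (2 nM) with 80 uM 4-methylumbelliferyl alpha-D-galactopyranoside in 50 mM citric acid, 0.005% Tween-20, pH 4.5, 20 min at room temperature. Compounds 0.7 nM–77 uM; fluorescence Ex 365/Em 440 after pH 10 stop; AC50 from Hill fits.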

[7] = target: alpha-glucosidase (Oryza sativa, rice) (UniProt Q653V4); assay: Counterscreen for Glucocerebrosidase Inhibitors: qHTS Assay for Rice alpha-Glucosidase at pH 5.0 (AID 997);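 note: 0% = full activity with enzyme and -100% = basal without enzyme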
In short: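 Rice alpha-glucosidase (4 nM final) with 400 uM 4-methylumbelliferyl-alpha-D-glucopyranoside in citrate buffer pH 5.0, 20 min at room temperature, stopped at pH 10; fluorescence 365/440 nm, compounds 0.7 nM–77 uM, AC50 from Hill fits.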

[8] = Validation of Assay for Modulators of Lamin A Splicing (AID 1459; active = well fitted curve in the direction sought with a large enough effect in the signal ratio; the % refers to the signal ratio;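 note: cells exposed to compound for two days before reading; 0% is about no effect; ratio rise marks activators and ratio drop marks inhibitors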)
In short: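 Splicing correction is reported by an EGFP-containing lamin A minigene in stably transfected S3 HeLa cells, while DsRed2 controls for viability and nonspecific signal. Cells are exposed to compounds for 48 hrs before the GFP over RFP ratio is taken.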

[9] = target: DNA repair nuclease/redox regulator APEX1 (Homo sapiens) (UniProt P27695); assay: qHTS Validation Assay for Inhibitors of the Human Apurinic/apyrimidinic Endonuclease 1 (APE1) (AID 1705;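 note: TAMRA fluorescence gain over two minutes as APE1 cuts a quenched THF abasic duplex; % is set by controls: 0 for no effect and ±100 for the full control effect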)
In short: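 Endonuclease activity of human APE1 is followed as dequenching when the enzyme incises a tetrahydrofuran abasic site in a short duplex labelled 5'-TAMRA/3'-BHQ-2 (50 nM final), after 15 min enzyme–compound preincubation at room temperature.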

[10] = Counterscreen for APE1 Inhibitors: Fluorescent Dye Displacement Validation Assay (AID 1707);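 note: plate controls were ThO with dsDNA and no compound for no effect and ThO without dsDNA for full effect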
In short: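 Thiazole Orange (250 nM) bound to 50 nM TAMRA-labelled dsDNA with tetrahydrofuran abasic site; displacement by DNA-binding compounds lowers fluorescence. Buffer 50 mM Tris-HCl pH 7.5, 50 mM NaCl, 2 mM MgCl2, 0.01% Tween-20; endpoint read at 480/540 nm.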

[11] = measured here: cell count channel max response
[12] = measured here: lipid channel max response

Chain of Alpha-galactosidase A (Homo sapiens) (P06280 whole entry, looked up): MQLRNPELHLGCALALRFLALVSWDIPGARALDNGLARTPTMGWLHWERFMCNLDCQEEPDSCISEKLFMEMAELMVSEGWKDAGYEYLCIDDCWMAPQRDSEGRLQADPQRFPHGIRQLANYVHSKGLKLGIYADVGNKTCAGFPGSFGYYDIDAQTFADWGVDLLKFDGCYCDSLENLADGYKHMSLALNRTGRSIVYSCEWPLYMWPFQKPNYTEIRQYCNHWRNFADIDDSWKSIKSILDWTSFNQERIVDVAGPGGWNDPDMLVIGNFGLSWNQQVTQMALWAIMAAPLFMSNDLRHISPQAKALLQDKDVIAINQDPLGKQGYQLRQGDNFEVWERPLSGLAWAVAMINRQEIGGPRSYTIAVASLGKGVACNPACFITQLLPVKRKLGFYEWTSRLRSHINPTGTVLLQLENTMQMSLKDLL
Chain of DNA repair nuclease/redox regulator APEX1 (Homo sapiens) (P27695 whole entry, looked up): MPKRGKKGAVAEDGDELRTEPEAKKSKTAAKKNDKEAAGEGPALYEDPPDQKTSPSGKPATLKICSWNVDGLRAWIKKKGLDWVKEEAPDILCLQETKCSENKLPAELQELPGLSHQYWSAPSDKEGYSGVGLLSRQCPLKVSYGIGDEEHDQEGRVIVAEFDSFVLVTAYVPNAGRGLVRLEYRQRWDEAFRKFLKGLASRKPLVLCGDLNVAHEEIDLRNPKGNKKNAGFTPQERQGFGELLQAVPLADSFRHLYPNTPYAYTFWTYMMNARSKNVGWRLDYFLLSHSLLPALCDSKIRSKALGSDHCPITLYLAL

Nc1ncnc2c1ncn2[C@@H]1O[C@@H](CO)[C@H](O)[C@H]1O
inactive: activity change, negative = inhibition ([1]; at 25.7 µM (top of the series)) -0.901%
-9.07%: max response [1, 12]
-3.51%: max response [1, 11]

O=c1c(O)c(-c2ccc(O)cc2)oc2cc(O)cc(O)c12
inactive: Potency [2] | Potency [3] | Potency [4] | Potency [5] | activity change, negative = inhibition ([1]; at 25.7 µM (top of the series)) -1.01% | activity change, negative = inhibition ([1]; at 57.5 µM (top of the series)) 9.57%
-23.1% and 1.49%: max response [1, 11]
-23.3% and 13.5%: max response [1, 12]

O=c1c(-c2ccc(O)cc2)coc2cc(O)ccc12
inactive: Potency [2] | Potency [3] | Potency [4] | outcome [6] | Potency [5] | outcome [7] | outcome [8] | activity change, negative = inhibition ([1]; at 57.5 µM (top of the series)) 2.37% and 2.36% and 1.08% | outcome [9] | outcome [10]
24.2% and -1.3% and -6.64%: max response [1, 12]
20.5% and -6.62% and -6.98%: max response [1, 11]

CCN(CC)CCNC(=O)c1ccc(N)cc1
inactive: outcome [6] | outcome [7] | outcome [9] | outcome [10]

O=C(O)CCc1nc(-c2ccccc2)c(-c2ccccc2)o1
inactive: outcome [6] | outcome [7] | outcome [9] | outcome [10]

CC1(C)CCC2=C(O1)c1ccccc1C(=O)C2=O
inactive: outcome [6] | outcome [7] | outcome [9] | outcome [10]

CCN(CC)CCOC(=O)c1ccc(N)cc1
inactive: outcome [6] | outcome [7] | outcome [9] | outcome [10]

O=C(O)c1cc(O)c2c(c1)C(=O)c1cccc(O)c1C2=O
13.4%: max response [1, 11]
21.8%: max response [1, 12]
inactive: Potency [2] | Potency [3] | Potency [4] | Potency [5] | activity change, negative = inhibition ([1]; at 57.5 µM (top of the series)) 8.11%

O=c1cc(-c2ccc(O)cc2)oc2cc(O)cc(O)c12
inactive: outcome [6] | outcome [7]

CC(=O)O[C@]1(C(C)=O)CC[C@H]2[C@@H]3C=C(Cl)C4=CC(=O)[C@@H]5C[C@@H]5[C@]4(C)[C@H]3CC[C@@]21C
inactive: Potency [2] | Potency [3] | Potency [4] | Potency [5]

Cc1cccc(C)c1OCC(C)N (stereo not given)
inactive: outcome [9] | outcome [10]

CC(C)OC(=O)C(C)(C)Oc1ccc(C(=O)c2ccc(Cl)cc2)cc1
inactive: outcome [6] | outcome [7] | outcome [9]

COC(=O)[C@@H]1[C@H]2C[C@H]3c4[nH]c5ccccc5c4CCN3C[C@@H]2CC[C@@H]1O
inactive: outcome [9] | outcome [10]

CCn1cc(C(=O)O)c(=O)c2ccc(C)nc21
inactive: Potency [2] | Potency [3] | Potency [4] | Potency [5]

CCCCC1C(=O)N(c2ccccc2)N(c2ccccc2)C1=O
inactive: Potency [2] | Potency [3] | Potency [4] | outcome [6] | Potency [5] | outcome [7] | outcome [9] | outcome [10]

CC1=C(/C=C/C(C)=C/C=C/C(C)=C/C(=O)Nc2ccc(O)cc2)C(C)(C)CCC1
inactive: outcome [6] | outcome [7] | outcome [9] | outcome [10]
active: Potency [2] 39.8 µM | Potency [3] 39.8 µM | Potency [4] 39.8 µM | Potency [5] 50.1 µM

CC(=O)N[C@@H](CS)C(=O)O
inactive: outcome [6] | outcome [7] | outcome [9] | outcome [10]

COCCCCC(=NOCCN)c1ccc(C(F)(F)F)cc1
inactive: outcome [6] | outcome [7] | activity change, negative = inhibition ([1]; at 25.7 µM (top of the series)) 0.501%
5.99%: max response [1, 11]
5.1%: max response [1, 12]

O=C1NC(=O)C(c2ccccc2)(c2ccccc2)N1
inactive: Potency [2] | Potency [3] | Potency [4] | outcome [6] | Potency [5] | outcome [7] | outcome [9] | outcome [10]

C[N+](C)(C)CCCCCC[N+](C)(C)C
inactive: outcome [6] | outcome [7] | activity change, negative = inhibition ([1]; at 25.7 µM (top of the series)) -1.97% | activity change, negative = inhibition ([1]; at 57.5 µM (top of the series)) 11.8% and 0.867% and 2.49% | outcome [9] | outcome [10]

CC/C(=C(\c1ccccc1)c1ccc(OCCN(C)C)cc1)c1ccccc1
active: Potency [2] 39.8 µM | Potency [3] 50.1 µM | Potency [4] 50.1 µM | Potency [5] 50.1 µM
inactive: outcome [6] | outcome [7] | outcome [9] | outcome [10]

CCN(CC)C(=O)c1ccc(O)c(OC)c1
inactive: outcome [6] | outcome [7] | outcome [9] | outcome [10]

CC(C)(C)c1ccc(C(O)CCCN2CCC(C(O)(c3ccccc3)c3ccccc3)CC2)cc1 (stereo not given)
inactive: outcome [6] | outcome [7] | outcome [9] | outcome [10]

COc1ccc(Cc2nccc3cc(OC)c(OC)cc23)cc1OC
inactive: outcome [6] | outcome [7]

O=c1[nH]cnc2c1ncn2[C@H]1CC[C@@H](CO)O1
inactive: Potency [2] | Potency [3] | Potency [4] | Potency [5]

O=C(O)Cc1cccc2ccccc12
inactive: Potency [2] | Potency [3] | Potency [4] | Potency [5]

C[N+](C)(C)CC(=O)O
inactive: outcome [6] | outcome [7]
